Compounds with a hit are over-represented: about 3.1% of the library has one in this group of screens.
BoNT-A LC inh2 = BoNT A light chain protease inhibition | 360,000 tested, 0.17% active | inhibition, % at 10 µM | multiplex microsphere protease substrate cleavage, flow cytometry; note: plate controls were buffer without enzyme for full effect and enzyme alone for no effect
Bead autofluor = flagged as autofluorescent in microsphere protease counterscreen | 360,000 tested, 3.1% active | AID 624483 | compound autofluorescence counterscreen, microsphere flow cytometry; hits give high values | fluorescence intensity (test concentration not listed); in the data active = fluorescence intensity above about 16000; inconclusive = no clear call, values can overlap the other calls
PriA SSB inh = K. pneumoniae PriA-SSBct interaction inhibition; AlphaScreen SSBct-PriA binding, biotinylated peptide; inhibition, % at 33 µM; 430,000 tested, 0.6% active; in the data active = inhibition mostly above about 37%, no sharp cut-off; inactive = mostly below about 20%;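 note: plate controls were negative control peptide for no effect and reference peptide for full effect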
Anthrax LF prot = anthrax lethal factor protease inhibition; multiplex microsphere protease cleavage assay, LF; inhibition, % at 10 µM; 360,000 tested, 0.12% active; AID 588501; note: plate controls were buffer without enzyme for full effect and enzyme alone for no effect
Target sequence (P15917 whole entry, looked up): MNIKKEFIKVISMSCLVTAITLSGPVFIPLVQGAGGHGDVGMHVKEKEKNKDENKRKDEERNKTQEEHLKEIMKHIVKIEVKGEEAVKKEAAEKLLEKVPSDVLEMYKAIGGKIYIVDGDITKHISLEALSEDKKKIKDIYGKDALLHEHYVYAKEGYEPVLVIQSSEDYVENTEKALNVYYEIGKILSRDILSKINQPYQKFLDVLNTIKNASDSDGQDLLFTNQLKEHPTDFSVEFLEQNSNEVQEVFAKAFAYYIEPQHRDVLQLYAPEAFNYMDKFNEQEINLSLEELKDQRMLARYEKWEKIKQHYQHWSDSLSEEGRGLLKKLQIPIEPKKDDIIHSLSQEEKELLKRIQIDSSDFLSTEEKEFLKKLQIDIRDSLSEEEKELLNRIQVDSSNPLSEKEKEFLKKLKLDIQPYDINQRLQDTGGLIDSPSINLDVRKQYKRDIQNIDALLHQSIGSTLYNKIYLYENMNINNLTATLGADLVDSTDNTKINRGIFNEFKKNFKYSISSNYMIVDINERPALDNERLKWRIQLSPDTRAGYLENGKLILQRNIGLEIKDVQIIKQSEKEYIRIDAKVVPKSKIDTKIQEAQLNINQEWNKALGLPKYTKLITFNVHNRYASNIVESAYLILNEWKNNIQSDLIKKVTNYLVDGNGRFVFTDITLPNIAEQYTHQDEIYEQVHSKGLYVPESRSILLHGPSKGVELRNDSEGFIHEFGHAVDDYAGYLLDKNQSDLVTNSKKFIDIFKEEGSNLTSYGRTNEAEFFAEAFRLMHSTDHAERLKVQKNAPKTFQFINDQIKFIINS
BoNT-F LC inh = blocks Botulinum neurotoxin F light chain protease. Multiplex microsphere protease cleavage assay, flow cytometry. inhibition, % at 10 µM. 360,000 tested, 0.22% active; in the data active = inhibition above about 35%, passing the limit was not always enough; inconclusive = no clear call, values can overlap the other calls; note: plate controls were buffer without enzyme for full effect and enzyme alone for no effect
Starred values were filed as active, the others as inactive. Cut-off read from the data, not from the text of the source, unless noted: active = inhibition above about 30%; inconclusive = no clear call, values can overlap the other calls; inactive = below that.

How did O=C(CSc1nc2scc(-c3ccco3)c2c(=O)n1-c1ccccc1)N1CCOCC1 do in these assays?
BoNT-A LC inh2: -2; Bead autofluor: 21589*; PriA SSB inh: -4; Anthrax LF prot: -1; BoNT-F LC inh: -3

How did C/C(=C\c1ccccc1)CN1CCN(C)CC1 do in these assays?
BoNT-A LC inh2: -2; Bead autofluor: 4300; PriA SSB inh: -16; Anthrax LF prot: -13; BoNT-F LC inh: 3

Results for COc1ccc(NCc2ccc(OC)c(Cn3ccnc3)c2)c(OC)c1 ?
BoNT-A LC inh2: 1; Bead autofluor: 3425; PriA SSB inh: 73*; Anthrax LF prot: -16; BoNT-F LC inh: -28

Results for Cc1nn(CC(=O)NCC2CCCO2)c(=O)c2c1cnn2C(C)(C)C (stereo unspecified) ?
PriA SSB inh: -1

Results for Cc1nonc1C(=O)NN=Cc1cccc(O)c1 ?
PriA SSB inh: -20

What do the screens show for `Cc1ccc(C(C(=O)NC2CCCCC2)N(Cc2ccccc2)C(=O)Cc2c[nH]c3ccccc23)o1` (stereo unspecified)?
BoNT-A LC inh2: 0; Bead autofluor: 2243; PriA SSB inh: 3; Anthrax LF prot: -3; BoNT-F LC inh: -2

Results for O=C(O)CCCN1C(=O)/C(=C\c2ccc(-c3nc4ccccc4s3)o2)SC1=S ?
BoNT-A LC inh2: 41*; Bead autofluor: 4325; PriA SSB inh: 5; Anthrax LF prot: 28; BoNT-F LC inh: 6

Results for O=C(CCC(=O)NC1CCCCCC1)Nc1nnc(C(F)(F)F)s1 ?
BoNT-A LC inh2: inconclusive; Bead autofluor: 21138*; PriA SSB inh: -10; Anthrax LF prot: -6; BoNT-F LC inh: 6

How did CCOc1ccc(CC(=O)Nc2nc(-c3cc(C)ccc3C)cs2)cc1 do in these assays?
PriA SSB inh: -9

How did COc1ccc(CC(=O)OCC(=O)NC(=O)NC(C)C)cc1 do in these assays?
BoNT-A LC inh2: -2; Bead autofluor: 23854*; PriA SSB inh: -9; Anthrax LF prot: -3; BoNT-F LC inh: -5

How did COc1ccc(-c2cc(C(=O)NCc3cccnc3)no2)cc1OC do in these assays?
BoNT-A LC inh2: 0; Bead autofluor: 7942; PriA SSB inh: -6; Anthrax LF prot: 3; BoNT-F LC inh: 7

How did O=C1C2CCCN2C(=O)N1CCCN1CCN(c2ccc([N+](=O)[O-])cc2)CC1 (stereo unspecified) do in these assays?
BoNT-A LC inh2: -3; Bead autofluor: 3813; PriA SSB inh: -6; Anthrax LF prot: 12; BoNT-F LC inh: 46*

How did O=C(COc1ccccc1)N1CCNC1=O do in these assays?
BoNT-A LC inh2: 2; Bead autofluor: 21620*; PriA SSB inh: -10; Anthrax LF prot: -2; BoNT-F LC inh: 2

How did Cc1cc(=O)[nH]c(-n2nc(C)cc2C)n1 do in these assays?
BoNT-A LC inh2: -1; Bead autofluor: 2908; PriA SSB inh: -11; Anthrax LF prot: -2; BoNT-F LC inh: -6

How did CCCN1CCCc2cc(CCNS(=O)(=O)c3cc(Cl)ccc3OC)ccc21 do in these assays?
PriA SSB inh: 56*

How did CCN(CC)c1ccc2nc3ccccc3[n+](CC)c2c1 do in these assays?
BoNT-A LC inh2: 2; Bead autofluor: 3328; PriA SSB inh: 42*; Anthrax LF prot: 1; BoNT-F LC inh: -21

Results for O=C(NCCOc1ccc(-c2ccccc2)nn1)c1cccc(Br)c1 ?
PriA SSB inh: 1

Results for CCOC(=O)N1CCN(C(=O)CSCc2nc(-c3ccccc3F)oc2C)CC1 ?
BoNT-A LC inh2: 2; Bead autofluor: inconclusive; PriA SSB inh: 3; Anthrax LF prot: -7; BoNT-F LC inh: -6

How did O=C(O)c1cccc(NS(=O)(=O)c2cccc3nsnc23)c1 do in these assays?
BoNT-A LC inh2: 7; Bead autofluor: 19434*; PriA SSB inh: -8; Anthrax LF prot: -11; BoNT-F LC inh: 10

Results for CC1CN(Cc2ccccc2)c2nc3c(c(=O)n(C)c(=O)n3C)n2C1 (stereo unspecified) ?
BoNT-A LC inh2: inconclusive; Bead autofluor: 20687*; PriA SSB inh: 3; Anthrax LF prot: 0; BoNT-F LC inh: -1

Results for Cc1ccccc1C(=O)NC(=S)Nc1ccccc1N1CCCC1 ?
BoNT-A LC inh2: -2; Bead autofluor: 2641; PriA SSB inh: 39*; Anthrax LF prot: -2; BoNT-F LC inh: -14

Results for CN=c1scc(-c2cc(OC)ccc2OC)n1N=Cc1c(C)[nH]c2ccccc12 ?
PriA SSB inh: 45*

What do the screens show for `CSc1cccc(NC(=O)COc2cc(C)nc(-c3ccc(C(F)(F)F)cc3)n2)c1`?
PriA SSB inh: -12

What do the screens show for `CCCCOc1ccc(S(=O)(=O)Nc2ccc(NC(C)=O)cc2)cc1`?
BoNT-A LC inh2: 1; Bead autofluor: 21764*; PriA SSB inh: -7; Anthrax LF prot: -2; BoNT-F LC inh: 0

What do the screens show for `Cc1ccccc1-c1noc(CCC(=O)NCC2CCCO2)n1` (stereo unspecified)?
BoNT-A LC inh2: 3; Bead autofluor: 22713*; PriA SSB inh: -7; Anthrax LF prot: -2; BoNT-F LC inh: 6

How did O=[N+]([O-])c1cc(C=NN2CCCCC2)ccc1Cl do in these assays?
PriA SSB inh: 43*

What do the screens show for `COc1ccc(CNC2CCCc3ccccc32)c(OC)c1` (stereo unspecified)?
BoNT-A LC inh2: inconclusive; Bead autofluor: 3691; PriA SSB inh: -4; Anthrax LF prot: -11; BoNT-F LC inh: inconclusive

Results for Cc1ccc2c(c1)[C@H](c1ccc(F)cc1)N(C(=O)C1CC1)CC(=O)N2 ?
PriA SSB inh: -2

Results for CCc1ccc(OCCOC[C@@H](O)CNC(C)(C)C)cc1 ?
PriA SSB inh: -8

What do the screens show for `CCOC(=O)N1CCN(C(=O)c2cc(C)no2)CC1`?
BoNT-A LC inh2: 0; Bead autofluor: 4087; PriA SSB inh: 98*; Anthrax LF prot: 0; BoNT-F LC inh: -1

Results for O=C(O)c1cc(-c2ccccn2)n[nH]1 ?
BoNT-A LC inh2: 1; Bead autofluor: 22786*; PriA SSB inh: -1; Anthrax LF prot: 1; BoNT-F LC inh: 1

What do the screens show for `Cn1nnc2c(N3CCN(C(=O)Nc4ccccc4C(F)(F)F)CC3)ncnc21`?
PriA SSB inh: -5

Results for O=C(NCCn1nc(-n2cncn2)ccc1=O)c1ccc(-n2cccn2)nn1 ?
PriA SSB inh: -18

How did Cc1cccc(C)c1OCc1nnc(SCC(=O)Nc2nccs2)o1 do in these assays?
BoNT-A LC inh2: -1; Bead autofluor: 5818; PriA SSB inh: -11; Anthrax LF prot: -1; BoNT-F LC inh: -8

Assay outcomes deposited in PubChem BioAssay by several laboratories.
